From PubChem BioAssay
rRNA inh HTS: reduced GFP signal of wild-type E. coli, primary screen, bacterial rRNA inhibitor project, GFP/RFP fluorescence, OD600, single point. GFP signal change (wild-type ribosome), % (test concentration not listed). hit rate 1.6% among 350,000. AID 720706, 2013. E. coli WT GFP vs humanized-ribosome RFP mutants, 24 h; hits give low values; DMSO median 0, no signal -100;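 active means significant combined selectivity score with lowered wild-type GFP, culture density cut under 30%, mutant RFP and density less affected; inactive means any of these conditions unmet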
LGR2 antag: inhibitors of bursicon-induced LGR2 CRE-luciferase signal, primary screen, cell-based, HEK293, CRE-luciferase reporter, bursicon stimulation; Drosophila bursicon receptor LGR2 (rickets); bursicon-stimulated, 4 h; inhibition, % at 9.99 µM; hit rate 0.35% among 380,000; AID 720647, 2013;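 active means drop in luminescence signal, shown as inhibition above about 50% in the replicate tests, limit read from the data, passing the limit was not always enough; inconclusive means probably only some replicates passing the limit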;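 further: agonist challenge used bursicon conditioned medium at about half maximal strength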
PAX8 reporter: inhibitors of PAX8-driven TPO luciferase reporter, primary screen, RMG-I cells, single concentration; AID 652154, 2013; SteadyGlo, 24 h; hit rate 1.2% among 360,000; inhibition, % at 12.6 µM;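 active means mean replicate inhibition at least 60% with every replicate also reaching 60%; inconclusive means only one of the two criteria is met; inactive means mean below 60% and not all replicates reaching 60%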;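 further: luciferase light reporting Pax8 driven TPO promoter activity; plate controls were median of neutral control wells for no effect and mitoxantrone controls for full effect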
EWS-Fli inh: EWS/Fli-driven NR0B1 reporter inhibitors, primary screen, A673 cells, NR0B1 luciferase, luminescence, MLPCN library; inhibition, % at 12.6 µM; viability-normalised; hit rate 0.67% among 350,000;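 active means mean inhibition of at least 50% after viability correction, with every replicate also passing that limit; inconclusive means mean reaches 50% but only one of two replicates passes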;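 further: firefly luciferase signal divided by Alamar Blue viability fluorescence both relative to DMSO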
SIRT5 inh: SIRT5 desuccinylase inhibitors, primary screen, biochemical, fluorescence imaging, single point, set 5. hit rate 1.1% among 330,000. Purified SirT5, succinyl-peptide AMC, trypsin-coupled fluorescence. inhibition, % at 15 µM. AID 652115, 2013; in the data active means inhibition above about 15%; inconclusive means no clear call, values can overlap the other calls
Target sequence (Q9NXA8 whole entry, looked up): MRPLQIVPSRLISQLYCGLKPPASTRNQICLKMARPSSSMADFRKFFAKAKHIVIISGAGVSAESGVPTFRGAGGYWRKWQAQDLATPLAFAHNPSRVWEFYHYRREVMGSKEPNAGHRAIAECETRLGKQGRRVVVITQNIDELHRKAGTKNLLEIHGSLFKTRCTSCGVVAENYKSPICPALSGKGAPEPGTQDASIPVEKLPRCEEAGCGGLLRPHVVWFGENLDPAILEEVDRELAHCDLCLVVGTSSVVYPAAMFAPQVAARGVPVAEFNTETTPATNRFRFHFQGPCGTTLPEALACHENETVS
PGC1a acetyl inh: inhibitors of PGC1a acetylation signal, primary screen, cell-based, U2OS, AlphaScreen, inhibitor mode; AlphaScreen anti-acetyl-lysine; with virally co-expressed GCN5 acetyltransferase; inhibition, % at 15.6 µM; hit rate 0.17% among 350,000; AID 651687, 2012;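 active means every replicate shows inhibition of at least 40%; inconclusive means mean inhibition at least 40% but some replicate below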;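 further: 0% = neutral control wells and 100% = positive control wells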
HepG2 tox: cytotoxicity in HepG2 cells, dose response, cytotoxicity control, cell-based, CellTiter-Glo luminescence, cherry-pick, set 4. activity change, negative = cytotoxicity, unspecified at 26 µM. 30 tested, under 10 active. AID 743480, 2014. shares compounds with rRNA inh HTS. HepG2 viability, ATP luminescence, 72 h;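 active means compounds whose fitted half-maximal signal-loss concentration is at most twice their highest valid dose; inconclusive means flat curve with 30 to 70% signal loss, or poor fit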
AID977621: growth inhibition of wild-type GFP E. coli, dose response, H69 mutant RFP, cherry-pick | activity change, negative = inhibition at 50 µM | AID 977621, 2014 | shares compounds with rRNA inh HTS | E. coli wild-type GFP strain growth, fluorescence, 24 h | 1,900 tested, under 10 active;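 active means Wild-type ribosome reporter drop at least double the humanized mutant ribosome reporter drop, growth loss under a set limit; inconclusive means no clear call, values can overlap the other calls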;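 further: wild-type GFP and H69 mutant RFP strains grown together 50/50 in each well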
AID977628: E. coli growth inhibition, wild-type GFP versus h24 humanized RFP strain, dose response, h24 mutant RFP vs wild-type GFP, cherry-pick; shares compounds with rRNA inh HTS; E. coli WT GFP strain growth, fluorescence, 24 h; activity change, negative = inhibition at 50 µM; 1,900 tested, under 10 active; AID 977628, 2014;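 active means compound lowering the normal-ribosome reporter at least twice as much as the humanized-ribosome reporter, growth loss under a set limit; inconclusive means no clear call, values can overlap the other calls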;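 further: wild-type GFP and h24 humanized RFP strains co-cultured 1 to 1 per well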
The depositor's hits bear a star. Rows were chosen to be rich in hits. Some 3.4% of all compounds tested hit in one or more screens of this group.

C[C@H]1CN([C@@H](C)CO)C(=O)c2cc(-c3ccncc3)cnc2O[C@@H]1CN(C)S(=O)(=O)c1ccc(F)cc1 was read as rRNA inh HTS -2.7, LGR2 antag -6.2, PAX8 reporter -6.0, EWS-Fli inh 1.9, SIRT5 inh -1.3 and PGC1a acetyl inh -3.8.
For O=C(Nc1ccc(-c2nnc3n2CCCCC3)cc1)c1cc2ccccc2o1 the results were rRNA inh HTS -20.4*, PAX8 reporter -21.4, EWS-Fli inh -8.2, SIRT5 inh -3.7, AID977621 -7.44 and AID977628 -3.19.
`O=C(C[C@H]1C=C[C@@H](NC(=O)Nc2cc(F)ccc2F)[C@H](CO)O1)NCc1ccccn1` gave rRNA inh HTS -0.5, LGR2 antag -14.1, PAX8 reporter 0.2, EWS-Fli inh 4.5, SIRT5 inh 2.6 and PGC1a acetyl inh -5.6.
`Cc1c(C(=O)O)sc2nc(CSc3ncc(C(F)(F)F)cc3Cl)[nH]c(=O)c12` gave rRNA inh HTS -33.2*, LGR2 antag -1.4, PAX8 reporter -2.3, EWS-Fli inh -6.7, SIRT5 inh 7.4, PGC1a acetyl inh -0.4 and HepG2 tox 21.
For CC(C)NC(=O)N(C)C[C@H]1OCCCC[C@@H](C)Oc2ccc(NC(=O)Nc3cccc4ccccc34)cc2C(=O)N([C@@H](C)CO)C[C@H]1C the results were rRNA inh HTS -30.7*, LGR2 antag 13.4, PAX8 reporter 7.6, EWS-Fli inh 8.3, SIRT5 inh -1.6, PGC1a acetyl inh -5.1 and AID977628 inconclusive.
`C[C@@H](NC(=O)C[C@@H]1CC[C@@H]2[C@H](COC[C@H](O)CN2C(=O)Nc2cccc(F)c2)O1)c1ccccc1` gave rRNA inh HTS -20.6*, LGR2 antag -5.8, PAX8 reporter -69.4, EWS-Fli inh -44.5, SIRT5 inh -17.9, PGC1a acetyl inh 3.5 and AID977628 inconclusive.
For CCCCNC(=O)c1onc(CSc2cc(C)cc(C)c2)c1C(=O)O the results were rRNA inh HTS -29.2*, LGR2 antag 3.1, PAX8 reporter -19.6, EWS-Fli inh 1.9, SIRT5 inh -2.2, PGC1a acetyl inh 5.2 and AID977621 -7.86.
CC(C)(C)c1ccc(N2C(=O)CSC2c2cccnc2)cc1 (centres undefined) was read as rRNA inh HTS -19.5*, LGR2 antag 1.8, PAX8 reporter -19.3, EWS-Fli inh 10.9, SIRT5 inh -2.1 and AID977621 -10.4.
`COCC(=O)Nc1ccc2c(c1)[C@H]1C[C@@H](CC(=O)NCc3ccccn3)O[C@H](CO)[C@H]1O2` gave rRNA inh HTS -1.0, LGR2 antag 7.4, PAX8 reporter -13.5, EWS-Fli inh -7.7, SIRT5 inh 10.9 and PGC1a acetyl inh 2.8.
For COc1cccc(C(=O)c2c[nH]c(C(=O)NCc3cccnc3)c2)c1 the results were rRNA inh HTS -29.3*, LGR2 antag 1.7, PAX8 reporter -9.2, EWS-Fli inh -27.7, PGC1a acetyl inh -85.5 and AID977628 -10.2.
O=S(=O)(c1ccccc1)c1nc(-c2ccco2)oc1Nc1ccccc1 was read as PAX8 reporter -50.0, EWS-Fli inh -32.7 and SIRT5 inh -1.8.
Screening O=C(Nc1cccc(S(=O)(=O)Nc2ccc(Cl)cc2)c1)c1ccc(Cl)nc1 returned rRNA inh HTS -35.9, LGR2 antag 17.4, PAX8 reporter 18.2, EWS-Fli inh 26.3 and SIRT5 inh 0.1.
Screening CCCC(=O)N(CCc1ccc(OC)cc1)Cc1nc2ccccc2c(=O)[nH]1 returned rRNA inh HTS -21.0*, LGR2 antag 0.0, EWS-Fli inh -6.9, SIRT5 inh 0.8, PGC1a acetyl inh 0.6 and AID977628 -7.71.
`COc1ccc(NC(=O)Nc2cccc3c2O[C@@H](CN(C)S(=O)(=O)c2ccc(Cl)cc2)[C@H](C)CN([C@H](C)CO)C3=O)cc1` gave rRNA inh HTS -4.2, LGR2 antag -1.9, PAX8 reporter 10.9, EWS-Fli inh -9.0, SIRT5 inh 0.0, PGC1a acetyl inh 0.6 and AID977628 inconclusive.
`CC(C)C(=O)Nc1ccc2c(c1)C(=O)N(C)[C@H]1CC[C@H](CC(=O)NCC3CC3)O[C@H]1CO2` gave rRNA inh HTS 1.5, LGR2 antag 3.4, PAX8 reporter -9.6, EWS-Fli inh -0.3, SIRT5 inh -2.5 and PGC1a acetyl inh -0.7.
Screening CCC(=O)Nc1ccc2c(c1)OC[C@H](C)N(C(=O)CN(C)C)C[C@H](C)[C@H](OC)CN(C)C2=O returned rRNA inh HTS 2.3, LGR2 antag 6.0, PAX8 reporter -2.2, EWS-Fli inh 3.8, SIRT5 inh -1.8 and PGC1a acetyl inh -13.3.
For CCOc1ccc2c(c1)c(N=Nc1cccc(C(=O)O)c1)c(O)n2C the results were LGR2 antag -78.4, PAX8 reporter -128.9 and PGC1a acetyl inh -8.6.
